Compounds with a hit are over-represented: about 3.5% of the library has one in this group of screens.
TEAD-YAP inh – TEAD-YAP interaction inhibition, primary screen, TEAD-YAP interaction inhibitor project, luminescence, HEK-TIYL cells | 640,000 tested, 1.4% active | inhibition, % at 9.12 µM | TEAD-Gal4/YAP UAS-luciferase luminescence; in the data active means inhibition above about 32%
MITF inh – MITF inhibitors, primary screen, biochemical, AlphaScreen, human; inhibition, % at 2.6 µM; Microphthalmia-associated transcription factor (Homo sapiens), O75030; 650,000 tested, 0.91% active; AlphaScreen MITF homodimerization, bead proximity signal; AID 1259374, 2018; in the data active means inhibition above about 50%
FBW7 activator – FBW7 E3 ligase activators, primary screen, biochemical, AlphaScreen, human; AID 1259310, 2017; normalized activity (activation), % at 26.1 µM; 650,000 tested, 0.13% active; AlphaScreen FBW7–phospho-cyclin E peptide binding, activator screen; in the data active means normalized activity above about 1.9%;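 further: purified mutant Fbw7 with reduced substrate affinity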
GPR151 activ – activators of human GPR151, primary screen, cell-based, PathHunter beta-arrestin, luminescence | 650,000 tested, 1% active | G-protein coupled receptor 151 (Homo sapiens), Q8TDV0 | activation, % at 11.2 µM | PathHunter beta-arrestin GPR151 cells | AID 1508602, 2020; in the data active means activation above about 4.9%
GPR151 confirm – GPR151 activators, triplicate retest, confirmation, cell-based, PathHunter beta-arrestin, luminescence; shares compounds with GPR151 activ; GPR151 PathHunter beta-arrestin cells, 90 min; % of EA-reagent control over plate median; activation, % at 11.2 µM; 6,700 tested, under 10 active;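 active means mean percent activation across replicates above the confirmation screen cutoff of 4.91%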
GPR119 ag – GPR119 activators in beta-arrestin cells, counter-screen for GPR151 activator project, cell-based, PathHunter beta-arrestin, luminescence, triplicate | AID 1508611, 2020 | 6,700 tested, 0.3% active | shares compounds with GPR151 activ | 90 min; 0 = compound-well median, 100 = enzyme-acceptor control | activation, % at 11.2 µM;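 active means mean percent activation in the counterscreen above 29.09%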;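 further: counterscreen on off-target GPR119 to flag nonselective hits from the GPR151 activator screen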
Target sequence (Q8TDV5 whole entry, looked up): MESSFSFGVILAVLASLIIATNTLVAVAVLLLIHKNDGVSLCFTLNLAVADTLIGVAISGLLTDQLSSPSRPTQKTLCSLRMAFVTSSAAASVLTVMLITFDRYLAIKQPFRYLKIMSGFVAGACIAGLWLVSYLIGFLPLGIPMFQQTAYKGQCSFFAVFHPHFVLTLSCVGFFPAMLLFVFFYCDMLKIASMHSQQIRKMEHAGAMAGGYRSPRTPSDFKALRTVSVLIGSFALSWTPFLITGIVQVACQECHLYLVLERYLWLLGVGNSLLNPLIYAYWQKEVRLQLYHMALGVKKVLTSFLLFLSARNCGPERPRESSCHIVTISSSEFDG
Of the large screens only hits and unclear results are named; the others gave an inactive call (follow-up assays come after a bar, where shown).

OCc1ccccc1NC(=S)Nc1cccnc1	GPR151 activ 5.8 | GPR151 confirm inactive | GPR119 ag inactive
COc1ccc(S(=O)(=O)CCC(=O)Nc2ccccc2Br)cc1	GPR151 activ 9.4 | GPR151 confirm inactive | GPR119 ag inactive
c1ccc(Nc2nc(Nc3ccc4c(c3)OCO4)c3[nH]cnc3n2)cc1	none
COc1ccc(Cl)cc1N(CC(=O)Nc1cccc(C(C)=O)c1)S(C)(=O)=O	GPR151 activ 5.8 | GPR151 confirm inactive | GPR119 ag inactive
CCC(C)C(=O)Nc1ccc(O)cc1C(=O)O (stereo unspecified)	none
Cc1ccc(NC(=O)Nc2cccc(C(F)(F)F)c2)cc1	none
O=C(c1ccc(F)cc1Cl)N1CCC(Oc2nc3c(F)cccc3s2)CC1	none
COCc1nc2ccccc2n1CCc1noc(-c2ccc(OC)cc2)n1	none
CC(=O)c1ccc(N2CC(=O)Nc3ccccc3S2(=O)=O)cc1	none
Nc1ncc(Br)cc1S(=O)(=O)NC1CCCCCCC1	GPR151 activ 7.3 | GPR151 confirm inactive | GPR119 ag inactive
CCOc1cc(S(=O)(=O)n2ccnc2)ccc1Br	none
CCN(CC)c1nc(Nc2nc3ccccc3n2C)nc(NC2CC2)n1	GPR151 activ 7.5 | GPR151 confirm inactive | GPR119 ag inactive
CCC(Sc1nc2ccsc2c(=O)n1C1CCCCC1)C(=O)Nc1ccc2c(c1)OCO2 (stereo unspecified)	none
Cn1c2ccccc2c2nnc(SCC(=O)c3ccccc3)nc21	GPR151 activ 5.5 | GPR151 confirm inactive | GPR119 ag inactive
O=C(O)CCCN1C(=O)/C(=C\c2ccccc2)SC1=S	none
CC1=C2C(O)C(=O)OC3CC4C(C)(C)C(=O)C=C[C@]4(C)C(CC1)[C@]23C (stereo partly specified)	GPR151 activ 6.0 | GPR151 confirm inactive | GPR119 ag inactive
CC(C)NC1C(=O)c2ccccc2OC1c1ccccc1 (stereo unspecified)	none
CCN(CC)C(=O)c1ccccc1C(=O)Nc1cccc(Br)c1	none
CC(C)(C)C(=O)COC(=O)CCC(=O)c1cccs1	GPR151 activ 6.1 | GPR151 confirm inactive | GPR119 ag inactive
O=C(N/N=C/c1ccc(Cl)c([N+](=O)[O-])c1)c1cc(-c2ccccc2)n[nH]1	GPR151 activ 7.2 | GPR151 confirm inactive | GPR119 ag inactive
CCCN1C(=O)/C(=C/c2ccc(O)c(OC)c2)SC1=S	GPR151 activ 5.1 | GPR151 confirm inactive | GPR119 ag inactive
CCOc1ccc(C2Nc3ccccc3-c3nnc(SCc4ccccc4F)nc3O2)cc1OC (stereo unspecified)	GPR151 activ 5.8 | GPR151 confirm inactive | GPR119 ag inactive
O=C(NC1CCN(Cc2ccccc2)CC1)c1csc(-c2ccccc2)n1	none
COc1nc(NCCOc2ccccc2)nc(-c2ccc(C(=O)N3CCN(C)CC3)cc2)n1	none
CCOC(=O)c1ccc(-n2c(C)cn3c4c(=O)n(C)c(=O)n(C)c4nc23)cc1	none
COC(=O)c1ccccc1N=C/C(C(=O)C(F)(F)F)=C(\O)c1cccs1	none
Cc1ccc(NC2=C([N+](=O)[O-])CS(=O)(=O)C2)cc1	GPR151 activ 6.5 | GPR151 confirm inactive | GPR119 ag inactive
Cn1nccc1Nc1ccc(N2CCC(C(=O)NCc3cccc(C(F)(F)F)c3)CC2)nn1	GPR151 activ 5.2 | GPR151 confirm inactive | GPR119 ag inactive
N#CCCNc1cc(-c2ccc(F)cc2)nc(-c2cccnc2)n1	none
COc1ccccc1CNC1CCCN(c2nc(C)c3cc(F)ccc3n2)CC1 (stereo unspecified)	GPR151 activ 5.4 | GPR151 confirm inactive | GPR119 ag inactive
COc1ccc(CCNC(=O)/C=C\C(=O)O)cc1OC	GPR151 activ 5.0 | GPR151 confirm inactive | GPR119 ag inactive
CC(C)N(CCNc1nc(NCc2cccnc2)nc2nc[nH]c12)C(C)C	GPR151 activ 6.2 | GPR151 confirm inactive | GPR119 ag inactive
COC(=O)C1=C(C)NC2=C(C(=O)CC(c3ccccc3)C2)C1c1ccc(O)c([N+](=O)[O-])c1 (stereo unspecified)	none
Fc1cnc(Nc2ccc(Cn3cccn3)cc2)nc1-c1cc(N2CCOCC2)cc(C(F)(F)F)c1	none
COc1ccc(N2CSC3=C(C#N)C(c4ccc(O)c(OC)c4)CC(=O)N3C2)cc1 (stereo unspecified)	none
Cc1ccc(CSc2nnc(NC(=O)Cn3cnc4ccccc4c3=O)s2)cc1	GPR151 activ 5.0 | GPR151 confirm inactive | GPR119 ag inactive
CCC(C)NS(=O)(=O)c1cc2c(cc1Cl)N(C(C)=O)CCO2 (stereo unspecified)	none
CC(=O)N1CCC2(CC1)OCc1cc(-c3ccc4c(c3)OCO4)ccc1O2	none
CC(=O)C1=CN(Cc2ccccc2)C=C(C(C)=O)C1c1ccccc1	none
COc1cc(CN2CCc3nnc(CCc4ccccc4)n3CC2)cc(OC)c1OC	GPR151 activ 7.1 | GPR151 confirm inactive | GPR119 ag inactive
CC(NC(=O)C(=O)NC1CC1)c1ccccc1 (stereo unspecified)	none
CC(C)C1=NN2C(=N)/C(=C/c3ccc(-c4ccccc4[N+](=O)[O-])o3)C(=O)N=C2S1	none
O=C(NCCc1ccc(O)cc1)c1cnc(-c2ccc(N3CCOCC3)nc2)s1	GPR151 activ 5.1 | GPR151 confirm inactive | GPR119 ag inactive
Cc1cc(CSC(=N)N)c(O)c(C(C)(C)C)n1	none
CCCOc1ccc(N2C(=O)CC(NCCCc3ccccc3)C2=O)cc1 (stereo unspecified)	GPR151 activ 6.1 | GPR151 confirm inactive | GPR119 ag inactive
CC(C)C1Nc2c(C(=O)O)cccc2C2C=CCC21 (stereo unspecified)	none
CCOc1ccc(NC(=O)CSC2=C(C#N)C(c3ccco3)C(C(=O)Nc3ccccc3)=C(C)N2)cc1 (stereo unspecified)	GPR151 activ 5.0 | GPR151 confirm inactive | GPR119 ag inactive
Nc1cccc(-c2nc3cc(S(=O)(=O)c4ccc5oc(-c6cccc(N)c6)nc5c4)ccc3o2)c1	none
O=C(NCC1CCCO1)C1CC(=O)N(c2ccc(Br)cc2)C1 (stereo unspecified)	none
O=C(NCc1ccccn1)c1cccc(OC2CCN(C3CCSCC3)CC2)c1	GPR151 activ 8.7 | GPR151 confirm inactive | GPR119 ag inactive

Bioassay records deposited in PubChem by The Scripps Research Institute Molecular Screening Center.
